Our source for the binding signal values is article PMC7862700, “An all-to-all approach to the identification of sequence-specific readers for epigenetic DNA modifications on cytosine”.

Holding throughout (test): DAPPL (digital affinity profiling via proximity ligation, sequencing); 10 mM Tris-HCl pH 7.5, 50 mM NaCl, 1 mM DTT, 4% glycerol, room temperature, 30 min; GST-TFs on glutathione beads, 16-mer random dsDNA library, 0.1% formaldehyde crosslink after washing; high values mean tight binding
Holding throughout (details): protein: recombinant; tags: N-terminal GST; dsDNA, one strand shown

For assay [1], the target named is T1, FLI1 (Homo sapiens, UniProt Q01543 1-452).
T1 sequence: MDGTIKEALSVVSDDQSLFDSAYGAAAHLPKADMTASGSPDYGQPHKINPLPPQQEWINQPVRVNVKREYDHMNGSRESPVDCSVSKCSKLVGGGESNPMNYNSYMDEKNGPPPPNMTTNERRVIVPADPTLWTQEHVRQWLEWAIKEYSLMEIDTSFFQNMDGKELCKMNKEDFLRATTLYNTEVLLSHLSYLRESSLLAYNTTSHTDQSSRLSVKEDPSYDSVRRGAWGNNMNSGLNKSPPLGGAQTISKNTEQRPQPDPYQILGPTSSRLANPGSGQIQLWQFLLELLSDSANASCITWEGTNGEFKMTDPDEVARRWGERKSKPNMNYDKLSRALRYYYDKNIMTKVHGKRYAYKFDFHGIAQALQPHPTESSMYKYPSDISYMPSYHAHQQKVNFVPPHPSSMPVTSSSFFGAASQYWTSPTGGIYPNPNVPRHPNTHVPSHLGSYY
Put shortly: (§1)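 Pools were built from human transcription factors expressed in yeast as GST fusions, captured on glutathione beads and DNA-barcoded, along with a tag-only sample. Incubation with 200 nmole of a 16-mer random double-stranded DNA library lasted 30 min at room temperature in Tris/NaCl/DTT/glycerol buffer, and was followed by washing, 0.1% formaldehyde crosslinking, proximity ligation, PCR amplification and Illumina NextSeq500 sequencing. Binding signal is the quotient of each hexamer's read frequency for a factor and its frequency for the tag-only sample.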

Assay [2] concerns the target T2, ELK1 (Homo sapiens, UniProt P19419 1-428).
T2 sequence: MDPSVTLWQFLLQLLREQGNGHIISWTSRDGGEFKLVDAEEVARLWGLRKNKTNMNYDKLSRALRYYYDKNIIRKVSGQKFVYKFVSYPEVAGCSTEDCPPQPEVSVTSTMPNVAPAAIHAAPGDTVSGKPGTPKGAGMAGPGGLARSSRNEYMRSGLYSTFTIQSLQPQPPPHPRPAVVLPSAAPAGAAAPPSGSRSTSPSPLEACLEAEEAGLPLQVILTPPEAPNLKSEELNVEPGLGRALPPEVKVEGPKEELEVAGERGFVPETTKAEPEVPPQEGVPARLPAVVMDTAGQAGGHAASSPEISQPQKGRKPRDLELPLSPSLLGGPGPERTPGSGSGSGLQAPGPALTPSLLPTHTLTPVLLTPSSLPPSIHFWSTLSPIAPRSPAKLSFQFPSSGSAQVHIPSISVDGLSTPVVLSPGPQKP
Put shortly: as §1

Assay [3] has as its target T3, GABPA (Homo sapiens, UniProt Q06546 1-454).
T3 sequence: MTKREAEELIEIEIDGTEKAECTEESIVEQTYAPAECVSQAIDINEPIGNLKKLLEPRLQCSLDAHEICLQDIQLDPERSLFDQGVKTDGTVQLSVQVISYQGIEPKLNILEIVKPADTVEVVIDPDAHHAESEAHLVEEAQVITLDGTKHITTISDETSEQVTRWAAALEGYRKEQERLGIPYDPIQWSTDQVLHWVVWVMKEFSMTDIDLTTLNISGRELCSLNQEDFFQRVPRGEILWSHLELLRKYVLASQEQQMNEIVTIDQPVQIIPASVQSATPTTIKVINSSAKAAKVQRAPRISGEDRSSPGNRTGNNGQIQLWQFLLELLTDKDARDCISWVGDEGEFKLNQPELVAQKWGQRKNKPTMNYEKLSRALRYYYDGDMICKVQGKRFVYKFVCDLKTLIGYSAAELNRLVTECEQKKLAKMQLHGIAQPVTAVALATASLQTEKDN
In a few lines: as §1

The target of assay [4] is T4, ERG (Homo sapiens, UniProt P11308 1-479).
T4 sequence: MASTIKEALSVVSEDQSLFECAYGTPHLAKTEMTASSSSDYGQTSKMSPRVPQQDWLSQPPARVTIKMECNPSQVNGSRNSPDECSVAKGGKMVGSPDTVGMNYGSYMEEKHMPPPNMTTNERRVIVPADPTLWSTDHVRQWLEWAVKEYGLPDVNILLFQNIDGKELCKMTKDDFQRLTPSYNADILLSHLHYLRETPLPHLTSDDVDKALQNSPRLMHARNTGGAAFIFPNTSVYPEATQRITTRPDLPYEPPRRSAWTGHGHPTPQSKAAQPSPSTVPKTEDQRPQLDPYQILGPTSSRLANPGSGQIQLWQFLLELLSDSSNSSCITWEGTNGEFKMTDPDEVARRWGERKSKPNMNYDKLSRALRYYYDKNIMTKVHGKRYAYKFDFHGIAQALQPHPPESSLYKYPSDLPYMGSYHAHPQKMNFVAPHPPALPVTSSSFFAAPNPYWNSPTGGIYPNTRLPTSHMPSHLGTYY
In a few lines: as §1

Assay [5] addresses ELF1 (Homo sapiens, UniProt P32519 1-619). Put shortly:
as §1

The target of assay [6] is T5, EHF (Homo sapiens, UniProt Q9NZC4 1-300).
T5 sequence: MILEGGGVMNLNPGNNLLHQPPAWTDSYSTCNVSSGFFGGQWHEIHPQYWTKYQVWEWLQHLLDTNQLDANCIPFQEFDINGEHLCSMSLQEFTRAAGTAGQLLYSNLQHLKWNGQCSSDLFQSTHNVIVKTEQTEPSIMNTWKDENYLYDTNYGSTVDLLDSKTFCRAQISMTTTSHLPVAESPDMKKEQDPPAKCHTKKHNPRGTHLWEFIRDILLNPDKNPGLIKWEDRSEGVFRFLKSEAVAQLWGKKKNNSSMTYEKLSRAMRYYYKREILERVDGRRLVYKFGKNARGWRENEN
In a few lines:
as §1

The target of assay [7] is SPI1 (Homo sapiens, UniProt P17947 1-270). Put shortly: as §1
Assay [8] deals with SPIB (Homo sapiens, UniProt Q01892 1-262). Put shortly: as §1
Assay [9] concerns the target T6, ELK3 (Homo sapiens, UniProt P41970 1-407).
T6 sequence: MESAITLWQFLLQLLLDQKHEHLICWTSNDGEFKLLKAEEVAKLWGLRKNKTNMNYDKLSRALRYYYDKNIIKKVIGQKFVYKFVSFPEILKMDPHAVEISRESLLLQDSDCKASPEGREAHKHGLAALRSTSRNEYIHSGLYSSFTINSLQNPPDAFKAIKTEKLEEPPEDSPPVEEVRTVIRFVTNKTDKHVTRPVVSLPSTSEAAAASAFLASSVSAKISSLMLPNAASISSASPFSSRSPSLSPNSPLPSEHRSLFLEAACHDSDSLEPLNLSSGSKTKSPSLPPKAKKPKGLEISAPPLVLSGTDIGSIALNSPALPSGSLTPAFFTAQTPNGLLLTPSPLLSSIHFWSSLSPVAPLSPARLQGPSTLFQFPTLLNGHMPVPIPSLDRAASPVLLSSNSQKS
In a few lines:
as §1

Chain of ELF1 (P32519 whole entry): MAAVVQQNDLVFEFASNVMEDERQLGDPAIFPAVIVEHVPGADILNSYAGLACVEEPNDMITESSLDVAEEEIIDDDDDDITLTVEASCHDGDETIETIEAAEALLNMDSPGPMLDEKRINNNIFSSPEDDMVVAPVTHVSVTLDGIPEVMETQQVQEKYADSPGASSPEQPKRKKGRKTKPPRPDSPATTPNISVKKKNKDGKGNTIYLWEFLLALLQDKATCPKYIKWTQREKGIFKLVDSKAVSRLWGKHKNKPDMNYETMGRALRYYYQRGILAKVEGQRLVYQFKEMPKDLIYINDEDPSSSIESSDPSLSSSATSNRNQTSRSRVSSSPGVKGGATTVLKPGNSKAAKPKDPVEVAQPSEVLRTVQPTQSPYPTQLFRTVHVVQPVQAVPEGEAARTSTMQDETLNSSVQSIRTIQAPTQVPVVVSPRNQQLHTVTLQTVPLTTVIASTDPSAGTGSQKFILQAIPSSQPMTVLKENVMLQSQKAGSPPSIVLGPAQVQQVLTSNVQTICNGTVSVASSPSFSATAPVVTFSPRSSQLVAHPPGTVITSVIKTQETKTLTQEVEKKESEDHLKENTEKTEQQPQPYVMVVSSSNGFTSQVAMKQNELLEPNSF
Chain of SPIB (Q01892 whole entry): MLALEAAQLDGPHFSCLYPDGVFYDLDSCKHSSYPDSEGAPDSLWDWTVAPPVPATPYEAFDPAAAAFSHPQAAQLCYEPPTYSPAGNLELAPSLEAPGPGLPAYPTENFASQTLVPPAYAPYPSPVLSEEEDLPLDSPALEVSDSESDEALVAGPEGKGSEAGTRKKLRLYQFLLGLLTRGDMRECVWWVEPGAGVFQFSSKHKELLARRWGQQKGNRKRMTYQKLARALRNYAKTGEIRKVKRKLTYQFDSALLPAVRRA

As for CTCTAG, the binding signal was 1.25 fold enrichment (6-mer frequency, TF over GST control) in assay [1]; 1.26 fold enrichment (6-mer frequency, TF over GST control) in assay [2]; 1.32 fold enrichment (6-mer frequency, TF over GST control) in assay [3]; 1.25 fold enrichment (6-mer frequency, TF over GST control) in assay [4]; 1.38 fold enrichment (6-mer frequency, TF over GST control) in [5]; 1.36 fold enrichment (6-mer frequency, TF over GST control) in assay [6]. Further, the binding signal is 1.09 fold enrichment (6-mer frequency, TF over GST control) in assay [7]; 1.22 fold enrichment (6-mer frequency, TF over GST control) in [8]; 1.26 fold enrichment (6-mer frequency, TF over GST control) in [9].

On to TCTCAG, for which the binding signal in assay [1] is 1.4 fold enrichment (6-mer frequency, TF over GST control); in assay [2] it was 1.48 fold enrichment (6-mer frequency, TF over GST control); in assay [3], 1.42 fold enrichment (6-mer frequency, TF over GST control); in assay [4], 1.43 fold enrichment (6-mer frequency, TF over GST control); in assay [5], 1.45 fold enrichment (6-mer frequency, TF over GST control); in [6], 1.43 fold enrichment (6-mer frequency, TF over GST control). Besides, the binding signal in [7] is 1.55 fold enrichment (6-mer frequency, TF over GST control); in [8], 1.39 fold enrichment (6-mer frequency, TF over GST control); in assay [9], 1.39 fold enrichment (6-mer frequency, TF over GST control).

With ATTTAG, the binding signal is 1.13 fold enrichment (6-mer frequency, TF over GST control) in [1]; 1.07 fold enrichment (6-mer frequency, TF over GST control) in [2]; 1.27 fold enrichment (6-mer frequency, TF over GST control) in [3]; 1.02 fold enrichment (6-mer frequency, TF over GST control) in [4]; 1.15 fold enrichment (6-mer frequency, TF over GST control) in assay [5]; 1.14 fold enrichment (6-mer frequency, TF over GST control) in assay [6]. Moreover, the binding signal in [7] is 1.11 fold enrichment (6-mer frequency, TF over GST control); in assay [8], 1.16 fold enrichment (6-mer frequency, TF over GST control); in [9], 1.09 fold enrichment (6-mer frequency, TF over GST control).

For the sequence TTAACT, the binding signal in [1] is 1.18 fold enrichment (6-mer frequency, TF over GST control); in assay [2], 1.14 fold enrichment (6-mer frequency, TF over GST control); in assay [3], 1.15 fold enrichment (6-mer frequency, TF over GST control); in assay [4], 1.17 fold enrichment (6-mer frequency, TF over GST control); in [5] it was 1.27 fold enrichment (6-mer frequency, TF over GST control); in [6], 1.1 fold enrichment (6-mer frequency, TF over GST control). In addition, the binding signal in [7] is 1.23 fold enrichment (6-mer frequency, TF over GST control); in [8], 1.21 fold enrichment (6-mer frequency, TF over GST control); in assay [9], 1.19 fold enrichment (6-mer frequency, TF over GST control).

For CTTATC, the binding signal in [1] was 1.18 fold enrichment (6-mer frequency, TF over GST control); in [2], 1.15 fold enrichment (6-mer frequency, TF over GST control); in assay [3], 1.16 fold enrichment (6-mer frequency, TF over GST control); in assay [4] it was 1.1 fold enrichment (6-mer frequency, TF over GST control); in [5] it was 1.21 fold enrichment (6-mer frequency, TF over GST control); in assay [6] it was 1.08 fold enrichment (6-mer frequency, TF over GST control). Moreover, the binding signal in assay [7] was 1.2 fold enrichment (6-mer frequency, TF over GST control); in assay [8] it was 1.21 fold enrichment (6-mer frequency, TF over GST control); in assay [9], 1.09 fold enrichment (6-mer frequency, TF over GST control).

With CTTCGT, the binding signal in [1] is 1.34 fold enrichment (6-mer frequency, TF over GST control); in assay [2], 1.45 fold enrichment (6-mer frequency, TF over GST control); in assay [3], 1.38 fold enrichment (6-mer frequency, TF over GST control); in assay [4], 1.3 fold enrichment (6-mer frequency, TF over GST control); in assay [5], 1.3 fold enrichment (6-mer frequency, TF over GST control); in assay [6], 1.36 fold enrichment (6-mer frequency, TF over GST control). For the same sequence, the binding signal was 1.39 fold enrichment (6-mer frequency, TF over GST control) in assay [7]; 1.32 fold enrichment (6-mer frequency, TF over GST control) in [8]; 1.4 fold enrichment (6-mer frequency, TF over GST control) in [9].

With ATAATA, the binding signal is 1.13 fold enrichment (6-mer frequency, TF over GST control) in [1]; 1.07 fold enrichment (6-mer frequency, TF over GST control) in [2]; 1.18 fold enrichment (6-mer frequency, TF over GST control) in [3]; 1.17 fold enrichment (6-mer frequency, TF over GST control) in assay [4]; 1.23 fold enrichment (6-mer frequency, TF over GST control) in assay [5]; 1.24 fold enrichment (6-mer frequency, TF over GST control) in assay [6]. For the same sequence, the binding signal in assay [7] was 1.18 fold enrichment (6-mer frequency, TF over GST control); in [8], 1.18 fold enrichment (6-mer frequency, TF over GST control); in assay [9], 1.11 fold enrichment (6-mer frequency, TF over GST control).

As to CATCCC, the binding signal in assay [1] was 1.39 fold enrichment (6-mer frequency, TF over GST control); in [2] it was 1.22 fold enrichment (6-mer frequency, TF over GST control); in assay [3], 1.24 fold enrichment (6-mer frequency, TF over GST control); in assay [4] it was 1.29 fold enrichment (6-mer frequency, TF over GST control); in [5], 1.29 fold enrichment (6-mer frequency, TF over GST control); in [6], 1.29 fold enrichment (6-mer frequency, TF over GST control). In addition, the binding signal in assay [7] is 1.25 fold enrichment (6-mer frequency, TF over GST control); in assay [8], 1.26 fold enrichment (6-mer frequency, TF over GST control); in assay [9], 1.24 fold enrichment (6-mer frequency, TF over GST control).
